We go through 55 compounds from ChEMBL document CHEMBL3988442, “University of Dundee, Small-Polar-MMV Screening Library” (2021).

Structures are written as SMILES. The whole screen tested about 69,000 compounds, of which about 950 (1.4%) showed an effect of 50% or more. What follows is part of a selection rich in strong results, with near analogues and random picks from the rest.

The subject of this assay is Mycobacterium tuberculosis. The assay is described as follows: Cornell M. t heat shock assay. Further: in the data most compounds retested in dose-response had high values. It is filed as functional, organism-based. The arrangement: dose or concentration left out as unconfirmed.
`CN1CCC(N2Cc3nc(N)ncc3C2=O)CC1`: the “Percent Effect” value stood at -6.315%. In the case of `O=C(C[C@@H]1COC[C@H]2CN(C(=O)c3cccnc3)C[C@@H]12)N1CCOCC1.O=C(O)C(F)(F)F` it was -5.703%; in that of `CN(C)C(CNC(=O)c1cc2c([nH]c1=O)CCCC2=O)c1ccsc1` (stereo not given), -5.178%. In the case of `Cn1ccc(-c2cc(C(=O)N3CCC(C(N)=O)CC3)c3ccccn23)n1` it was 6.568%; in that of `Cc1cs/c(=N\C(=O)c2c3c(nc4onc(C)c24)CCC3)[nH]1`, -0.1888%. In the case of `O=C(O)C(F)(F)F.O=C1[C@H]2CN(Cc3nccs3)C[C@H]2CN1c1cncnc1` it was -2.915%; in that of `Cc1csc(CN2CCC[C@]3(C[C@@H](Oc4ccccn4)CO3)C2)n1.O=C(O)C(F)(F)F.O=C(O)C(F)(F)F`, -18.33%.

In the case of `Fc1ccc(F)c(CN2CCC(c3cnccn3)CC2)c1`, the “Percent Effect” value is listed as -4.596%.

Consider `CNC(=O)[C@@H]1C[C@H]2CN(Cc3nccs3)C[C@H]2N1C.O=C(O)C(F)(F)F.O=C(O)C(F)(F)F`, for which the “Percent Effect” value was -19.94%. For `CC(C)n1c(C2CCCN(CC(=O)NC3CC3)C2)nc2ccccc21` (stereo not given), the “Percent Effect” value is listed as -32.24%. In the case of `Cl.O=c1c2sccc2nc2n1CCN(Cc1ccsc1)CC2` it was -19.75%; in that of `CC(C)(C)c1cc(CN2C[C@H]3CC[C@@H]2CN(Cc2cscn2)C3)n[nH]1`, 92.4%. For the compound `CC1(c2ccccc2)CCCN(Cc2cncn2C2CC2)C1` (stereo not given), the “Percent Effect” value is recorded as 105.6%. Turning to `CC(=O)N1CCc2c(nc(N(C)C)nc2NCc2cccs2)C1`, the “Percent Effect” value is given as -2.548%. The value for `CCn1ccnc1CN1CCN(c2cc(C)nc(C3CCCN3)c2)CC1.Cl` (stereo not given) was -8.62%; that for `Cc1oncc1C(=O)N1C[C@H](OCc2ccccn2)[C@H]2OCCC[C@H]21.O=C(O)C(F)(F)F` was -20.31%; that for `Cn1cc(C2CCCN2CCCn2c(=O)oc3ccccc32)cn1` (stereo not given) was -2.71%.

Turning to `CCN(CC)C(=O)c1nnsc1-c1ccc(Cl)cc1`, the “Percent Effect” value is given as -12.37%. Take `Cc1nc(CCN)cc(N2CCOc3ccc(Cl)cc3C2)n1`: the “Percent Effect” value is given as 51.61%. For the compound `COc1cc(N2CCC3(CCN(Cc4nccs4)CC3)C2)ncn1.O=C(O)C(F)(F)F`, the “Percent Effect” value is recorded as 24.13%. The value for `Cc1noc(C)c1CN1CCC2(CC1)C(c1cnn(C)c1)CC(=O)N2C.O=C(O)C(F)(F)F` (stereo not given) was 38.42%; that for `Cc1cccnc1CN1CCOC(Cc2cccc3ccccc23)C1` (stereo not given) was 106.2%; that for `O=C(NCCCN1CCCCC1)c1ccc(-n2ccc3ccccc32)s1` was 102.3%. The value for `CCN(CC)Cc1cn2c(n1)CN(Cc1c(C)noc1C)CC2.O=C(O)C(F)(F)F.O=C(O)C(F)(F)F` was -4.28%; that for `CC(C)NC(=O)c1csc(NC2CC2)n1` was 28.59%. Turning to `Cc1cccc(CN2C[C@@H]3CN(C(=O)c4cnccn4)C[C@@H]3C2=O)n1.O=C(O)C(F)(F)F`, the “Percent Effect” value is listed as -21.43%. In the case of `COc1nc2c(cc1C(=O)N(C)Cc1[nH]nc3c1CCC3)CCC2`, the “Percent Effect” value was found to be 0.3103%. In the case of `CC(C)n1c(=O)nc2n1C(=O)N(c1ccc(Cl)cc1)C2` it was 4.407%; in that of `COc1cc2cc(C)c(SCCN3CCCC3)nc2cc1OC.Cl`, 5.186%. In the case of `Cc1noc(C)c1CN1CCC2(CC1)NC(=O)CC2c1ccccc1.O=C(O)C(F)(F)F` (stereo not given) it was 5.51%; in that of `COCCCNC(=O)Cn1c(C)cc(=O)n2nc(-c3cccs3)nc12`, 14.25%. In the case of `c1cncc(COc2ccccc2CNC2CCc3ncnn3C2)c1` (stereo not given) it was 103.3%; in that of `O=C(NCCc1c[nH]c2ccccc12)C1(n2cnnn2)CCCCC1`, 102.3%. As for `c1ccc(COC2CCN(c3cncc(-n4cccn4)n3)CC2)cc1`, the “Percent Effect” value stood at 53.35%. Turning to `Cc1ccc(N(CC(=O)N2CCCCC2)C(=O)C2CCCO2)cc1` (stereo not given), the “Percent Effect” value was -0.08324%. In the case of `Cn1ccc(C(=O)Nc2nnc(-c3ccccn3)[nH]2)cc1=O` it was 24.76%; in that of `CC(=O)N1CCN(Cc2ccc(C)o2)CC2(CC(=O)N(C)C2)C1.O=C(O)C(F)(F)F` (stereo not given), -2.414%; in that of `CCc1ccc(C(=O)N2CCN(CC(C)O)CC2)o1` (stereo not given), 14.22%. In the case of `CCO[C@H]1COC[C@@H]1NC(=O)c1c[nH]nc1C1CCCCC1` it was -8.48%; in that of `N#CC1=C(N)Nn2c(nnc2-c2ccccc2Br)S1`, -17.22%; in that of `c1ccc(O[C@H]2COCCN(Cc3c[nH]c4ccccc34)C2)cc1`, 78.8%. The value for `Cc1cc(NCCc2nc(C)c[nH]2)nc(-c2ccccc2O)n1` was 7.352%; that for `Cn1cnc2c1CCN(Cc1csc(-c3ccccc3)n1)C2` was -8.138%; that for `Cn1ccnc1-c1nc(NC2CCCC2)ncc1-c1cccc(F)c1` was 85.28%. As to `CN(C)C(=O)N1C[C@@H]2CC[C@H](C1)N(Cc1nnc(-c3ccco3)o1)C2`, the “Percent Effect” value is 3.686%. In the case of `Cc1nc(CN2CCC23CCN(Cc2ccco2)CC3)cs1` it was 77.77%; in that of `Cc1ccc(CN2CC[C@@H]3O[C@@H](C(=O)N4CCN(C)CC4)C[C@@H]32)cc1.O=C(O)C(F)(F)F.O=C(O)C(F)(F)F`, 25.47%.

On to `Cc1ccc(C2NC(=O)c3cc(C(C)C)sc3N2)cc1` (stereo not given), for which the “Percent Effect” value is reported as 19.82%. On to `O=C(O)C(F)(F)F.O=C(c1ccc[nH]1)N1CCc2c(COCC3CC3)cncc2C1`, for which the “Percent Effect” value is -0.4009%. For `CCCN(C(=O)c1cnc(C)cn1)c1nc2c(s1)CCc1c-2cnn1C`, the “Percent Effect” value is reported as -19.73%.

As to `CCCC(=O)N(CCCN1CCOCC1)c1nc2c(Cl)cccc2s1.Cl`, the “Percent Effect” value came out at 25.9%. In the case of `COc1ccc(CN2C[C@@H](N(C)Cc3ccco3)[C@H]3OCCC[C@H]32)cc1.O=C(O)C(F)(F)F.O=C(O)C(F)(F)F` it was 2.974%. The value for `Fc1ccc2[nH]c(C3CCCN3CCCn3cccn3)nc2c1` (stereo not given) was -23.88%. The value for `N[C@@H]1CCC[C@@H](Oc2ccc(F)cc2Oc2cccc(F)c2)[C@@H]1O` was 1.479%.

For the compound `CC[C@@H]1N(Cc2ccco2)CCC[C@]12CCC(=O)N2C.O=C(O)C(F)(F)F`, the “Percent Effect” value worked out at -19.47%.
